Entries with a potency or affinity are not part of this list. Records with an inconclusive call do not appear. Active and inactive are the calls of the source. No rule for the calls is given here.
assay: toxicity to human HepG2 hepatoma cells – cell-based, plate reader, dry powder samples, cytotoxicity control, dose response (AID 1159569); details: HepG2 cytotoxicity counterscreen; series mostly up to 50 µM

Compound	outcome
COc1ccc(NC(=O)N2CCCCN3[C@@H](CO)[C@H](c4ccc(C#Cc5ccccn5)cc4)[C@@H]3C2)cc1	inactive
COc1ccccc1S(=O)(=O)N(C)C[C@H]1Oc2cc(/C=C/c3ccccc3)ccc2S(=O)(=O)N([C@H](C)CO)C[C@@H]1C	inactive
Cc1ccc(S(=O)(=O)N(C)C[C@H]2OCc3ccccc3-c3c(n(C)c4ccccc34)C(=O)N([C@H](C)CO)C[C@@H]2C)cc1	inactive
CC(C)NC(=O)N1[C@@H](CO)[C@@H](c2ccccc2)C12CN(Cc1ccc(F)cc1)C2	inactive
COc1ccccc1NC(=O)Nc1ccc2c(c1)OC[C@@H](C)N(Cc1ccccc1Cl)C[C@@H](C)[C@H](OC)CN(C)C2=O	inactive
COc1cccc(C#Cc2ccc([C@H]3[C@@H](CO)N(C(=O)c4ccccn4)[C@H]3C#N)cc2)c1	inactive
COc1ccc(S(=O)(=O)Nc2ccc3c(c2)CC(=O)N([C@H](C)CO)C[C@H](C)[C@H](CN(C)S(=O)(=O)c2ccc(C)cc2)O3)cc1	inactive
O=C(Nc1ccccc1)N1CCCCN2[C@H](CO)[C@H](c3ccc(C#Cc4cccnc4)cc3)[C@@H]2C1	inactive
O=C(Nc1ccccc1)N1CCCCN2[C@@H](CO)[C@H](c3ccc(C#Cc4cccnc4)cc3)[C@@H]2C1	inactive
C/C=C/c1ccc([C@H]2[C@@H](C#N)N(C(=O)NC3CCCC3)[C@@H]2CO)cc1	inactive
COc1ccc(S(=O)(=O)Nc2ccc3c(c2)CC(=O)N([C@@H](C)CO)C[C@H](C)[C@H](CN(C)S(=O)(=O)c2ccc(OC)cc2)O3)cc1	inactive
COc1ccc(NC(=O)N2CC3(C2)CN(C(=O)C2CCC2)[C@H](CO)c2c3c3ccc(OC)cc3n2C)cc1	inactive
COc1ccc2c3c(n(C)c2c1)[C@@H](CO)N(C(=O)C1CCCC1)CC31CN(C(=O)Nc2cccc(F)c2)C1	inactive
COc1ccc(C#Cc2ccc3c(c2)O[C@@H](CN(C)C(=O)Nc2cccc(OC)c2)[C@H](C)CN([C@H](C)CO)S3(=O)=O)cc1	inactive
O=C(c1ccccc1F)N1CC(=O)N2[C@H](CO)[C@H](c3ccc(-c4cccnc4)cc3)[C@H]2C1	inactive
C[C@H](CO)N1C[C@H](C)[C@@H](CN(C)C(=O)Nc2cccc3ccccc23)Oc2ccc(NC(=O)Cc3cn(C)c4ccccc34)cc2C1=O	inactive

Compound	outcome
C[C@@H]1CN([C@H](C)CO)C(=O)c2cc(NC(=O)Nc3ccc(C(F)(F)F)cc3)ccc2O[C@H]1CN(C)C(=O)Nc1cccc2ccccc12	inactive
O=C(NC[C@@H]1CC[C@H]2[C@H](CN2Cc2cc(-c3ccccc3)on2)O1)c1ccc2c(c1)OCO2	inactive
COc1ccc(-c2ccccc2[C@H]2[C@@H](C#N)N(C(=O)NC(C)C)[C@H]2CO)cc1	inactive
C[C@H](CO)N1C[C@H](C)[C@H](CN(C)S(=O)(=O)c2ccc([N+](=O)[O-])cc2)OCc2ccccc2-c2c(n(C)c3ccccc23)C1=O	inactive
COc1ccc2c3c(n(C)c2c1)[C@@H](CO)N(C(=O)C1CC1)CC31CN(C(=O)Nc2cccc(F)c2)C1	inactive
COc1cccc(S(=O)(=O)N(C)C[C@@H]2Oc3ncc(C#Cc4ccc(OC)c(OC)c4)cc3C(=O)N([C@H](C)CO)C[C@@H]2C)c1	inactive
COc1ccc(C#Cc2cnc3c(c2)C(=O)N([C@H](C)CO)C[C@H](C)[C@H](CN(C)S(=O)(=O)c2cccc(F)c2)O3)cc1OC	inactive
C[C@@H]1CN([C@H](C)CO)C(=O)c2cc(C#CCc3ccccc3)cnc2O[C@H]1CN(C)C(=O)C1CCC1	inactive
COc1cccc(CN2CC3(CCN(Cc4ccccn4)CC3)c3c([nH]c4cc(OC)ccc34)[C@@H]2CO)c1	inactive
COc1ccc(NC(=O)N(C)C[C@@H]2Oc3cc(-c4ccc(C)cc4)ccc3S(=O)(=O)N([C@H](C)CO)C[C@@H]2C)cc1	inactive
COc1ccc(-c2ccccc2[C@H]2[C@@H](C#N)N(C(=O)C3CCCC3)[C@@H]2CO)cc1	inactive
C[C@@H]1CN([C@H](C)CO)S(=O)(=O)c2ccc(C#Cc3ccccc3F)cc2O[C@H]1CN(C)C(=O)c1ccc2c(c1)OCO2	inactive
C[C@H](CO)N1C[C@H](C)[C@H](CN(C)S(=O)(=O)c2ccc(C#N)cc2)OCc2ccccc2-c2c(n(C)c3ccccc23)C1=O	inactive
C[C@@H]1CN([C@@H](C)CO)C(=O)c2cccc(NC(=O)Nc3ccccc3)c2O[C@@H]1CN(C)C(=O)Nc1ccc(F)cc1	inactive
O=C(C1CCCC1)N1CC(=O)N2[C@H](CO)[C@H](c3ccc(-c4cccnc4)cc3)[C@H]2C1	inactive

— PubChem BioAssay AID1159569 (Broad Institute, 2015)
